Measured values as given in PubChem BioAssay (Tox21).
Results filed as inconclusive are left out. Entries that show only a call come without a potency. Calls of active or inactive are those of the source. Unless noted, the call rests on the fitted dose curve; in most records, active means well fitted curve in the direction sought with a large enough effect in the repeat runs; inconclusive means weak or mixed curves; inactive means no such curve, though single readings can be large; an effect the other way counts as inactive or inconclusive.

Columns and labels:
[1] = qHTS assay to identify small molecule agonists of the estrogen related receptor (ERR) signaling pathway (AID 1224820)
Method in brief: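 ERR reporter cells (NTP line) plated 2,000/well, incubated 6 h at 37 C/5% CO2, then pinned with compounds in DMSO and held 18 h at 37 C. One-Glo added; luminescence read after 30 min at room temperature.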

[2] = tested on: estrogen-related receptor alpha (ERRalpha) with PGC-1alpha coactivator, human; assay: qHTS assay to identify small molecule antagonists of the estrogen related receptor signaling pathway with the pleiotropic PPARgamma coactivator (PGC) (AID 1224821; calls by dose curve; further: nearly all actives have a fitted effect of over 50% in size; further: potency means the concentration at half of the fitted maximal effect;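 on activity change, negative = inhibition: series mostly up to about 46 µM; lower luminescence signal means antagonism of PGC/ERR signalling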)
Method in brief: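 Cells engineered for PGC/ERR signalling (line from NTP) were plated 6 h at 37 C/5% CO2, then exposed to DMSO-dissolved compound for 18 h at 37 C. Luciferase activity was read by One-Glo luminescence after 30 min at room temperature.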

[3] = qHTS assay to identify small molecule antagonists of the estrogen related receptor signaling pathway with the pleiotropic PPARgamma coactivator (PGC) cell viability counter screen (AID 1224822; further: potency means the concentration at half of the fitted maximal effect;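 further: viability read after 17.5 h compound exposure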; on viability change, negative = cytotoxic: series mostly up to about 46 µM)
Method in brief: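 Compounds in DMSO, with positive and negative controls, were applied to PGC/ERR cells (2,000/well) and left 17.5 h at 37 C before CellTiter-Fluor detection.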

[4] = qHTS assay to identify small molecule agonists of the estrogen related receptor signaling pathway with the pleiotropic PPARgamma coactivator (PGC) (AID 1224823)
Method in brief: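 PGC/ERR reporter cells were seeded, rested 6 h at 37 C/5% CO2, then exposed to compounds in DMSO by pin transfer for 18 h at 37 C. Luciferase activity was read as luminescence after One-Glo reagent and 30 min at room temperature.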

[5] = qHTS assay to identify small molecule antagonists of the estrogen related receptor (ERR) signaling pathway from Tox21 library - cell viability counter screen (AID 1224834); further: nearly all actives have a fitted effect of over 30% in size; further: potency means the concentration at half of the fitted maximal effect
Method in brief: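 CellTiter-Fluor fluorescence measured; ERR cells; 17.5 h compound incubation at 37 C; 30 min reagent step.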

[6] = qHTS assay to identify small molecule agonists of the constitutive androstane receptor (CAR) signaling pathway - cell viability counter screen (AID 1224836); further: nearly all actives have a fitted effect of over 45% in size; further: potency means the concentration at half of the fitted maximal effect; on viability change, negative = cytotoxic: series mostly up to about 92 µM
Method in brief: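 Viability read-out: CellTiter-Fluor fluorescence after 23 h compound exposure at 37 C/5% CO2 in double-stable HepG2-CYP2B6-hCAR cells, with PK11195 present at 0.75 uM final; compounds tested in 15-point titration.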

[7] = target: Luciferin 4-monooxygenase (Photinus pyralis) (UniProt P08659); assay: qHTS assay to identify small molecule inhibitors of firefly luciferase (AID 1224835); further: nearly all actives have a fitted effect of over 25% in size; further: potency means the concentration at half of the fitted maximal effect; on activity change, negative = inhibition: series mostly up to about 120 µM
Method in brief: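 Biochemical qHTS: compounds run as interplate titrations against purified firefly enzyme, with D-luciferin and ATP each at its KM concentration. Light output recorded by CCD imaging.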

[8] = qHTS assay to identify small molecule antagonists of the estrogen related receptor (ERR) signaling pathway (AID 1224819;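 further: luminescence from an ERR-driven luciferase reporter measured with One-Glo reagent; series mostly up to about 46 µM; nearly all actives have a fitted effect of over 50% in size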)
Method in brief: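 qHTS in ERR cells, 2,000/well, 1536 format. Cpd (DMSO) added after 6 h settle, 18 h 37 C. One-Glo luminescence, 30 min RT.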

Luciferin 4-monooxygenase (Photinus pyralis), sequence (P08659 whole entry, looked up): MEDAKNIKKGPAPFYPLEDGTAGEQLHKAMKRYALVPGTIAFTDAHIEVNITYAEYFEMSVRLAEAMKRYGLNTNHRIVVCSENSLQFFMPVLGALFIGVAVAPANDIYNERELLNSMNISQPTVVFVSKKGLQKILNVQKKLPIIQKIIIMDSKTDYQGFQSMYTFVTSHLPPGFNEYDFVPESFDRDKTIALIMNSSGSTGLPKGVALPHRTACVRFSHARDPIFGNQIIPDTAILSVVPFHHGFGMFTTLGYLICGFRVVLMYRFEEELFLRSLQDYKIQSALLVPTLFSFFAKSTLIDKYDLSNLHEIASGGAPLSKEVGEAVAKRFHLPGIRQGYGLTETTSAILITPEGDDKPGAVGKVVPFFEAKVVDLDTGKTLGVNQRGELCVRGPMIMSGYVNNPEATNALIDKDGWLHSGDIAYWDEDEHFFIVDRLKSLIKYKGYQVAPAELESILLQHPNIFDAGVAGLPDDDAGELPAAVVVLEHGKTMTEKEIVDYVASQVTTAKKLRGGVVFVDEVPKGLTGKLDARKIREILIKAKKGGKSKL

In the case of O=[N+]([O-])c1ccc2c(c1)S(=O)(=O)C=C2, the Potency [1] is reported as “inactive”.
For Cc1cc(Cl)ccc1OCCCC(=O)NO, the Potency [1] was “inactive” and the Potency [2] was “inactive”.
In the case of O=C1Nc2ccc(I)cc2/C1=C/c1cc(Br)c(O)c(Br)c1, the Potency [2] is reported as “inactive”, the Potency [3] is reported as “inactive” and the Potency [4] is reported as “inactive”.
In the case of Nc1nc(N)c(N=O)c(OCC2CCCCC2)n1, the Potency [1] is reported as “inactive”, the Potency [2] is reported as “inactive” and the Potency [4] is reported as “inactive”.
In the case of CCN(CC)CC#CCOC(=O)C(O)(c1ccccc1)C1CCCCC1 (stereo unspecified), the Potency [1] is reported as “inactive” and the Potency [4] is reported as “inactive”.
In the case of COc1ccccc1N1CCN(CCCCNC(=O)c2ccc3ccccc3c2)CC1, the Potency [1] is reported as “inactive” and the Potency [4] is reported as “inactive”.
With CN1CCN(CCCN2c3ccccc3Sc3ccc(C(F)(F)F)cc32)CC1 the Potency [1] was “inactive”, the Potency [2] was “inactive” and the Potency [5] was 29.8 µM (active). The Potency [6] was “inactive”.
In the case of CN1CCN(CCCN2c3ccccc3Sc3ccc(Cl)cc32)CC1, the Potency [3] is reported as 27.6 µM (active), the Potency [5] is reported as 29.8 µM (active) and the Potency [7] is reported as “inactive”. The Potency [6] was “inactive”.
With Oc1ccc(/C=C/c2ccc(/C=C/c3ccc(O)cc3)c(Br)c2)cc1 the Potency [1] was “inactive”, the Potency [2] was “inactive” and the Potency [4] was “inactive”.
In the case of CC(=O)/C=C1\C(=O)N(C)c2ccccc21, the Potency [1] is reported as “inactive”, the Potency [2] is reported as 28.7 µM (active) and the Potency [4] is reported as “inactive”.
For Clc1ccc2c(c1)N=C(N1CCNCC1)c1ccccc1N2, the Potency [1] was “inactive”, the Potency [2] was “inactive” and the Potency [4] was “inactive”.
For N#C/C(=C\c1ccc(O)c(O)c1)C(=O)Nc1ccccc1, the Potency [8] was “inactive” and the Potency [2] was “inactive”.
For NC(=NCc1ccccc1)NC(=O)c1nc(Cl)c(N)nc1N, the Potency [1] was “inactive”, the Potency [2] was “inactive” and the Potency [4] was “inactive”.
In the case of O=c1oc(Cl)c(Cl)c2ccccc12, the Potency [1] is reported as “inactive” and the Potency [4] is reported as “inactive”.
In the case of CN(C)CCOc1ccc(/C(=C(/CCCl)c2ccccc2)c2ccccc2)cc1, the Potency [5] is reported as 51 µM (active).
For C1=CCCC1, the Potency [5] was “inactive”, the Potency [7] was “inactive” and the Potency [6] was “inactive”.
With CSc1nnc(C(C)(C)C)c(=O)[nH]1 the Potency [5] was “inactive”, the Potency [7] was “inactive” and the Potency [6] was “inactive”.
With Oc1ccc(C2(c3ccc(O)c(C4CCCCC4)c3)CCCCC2)cc1C1CCCCC1 the Potency [5] was 61.1 µM (active), the Potency [7] was “inactive” and the Potency [6] was 48.6 µM (active).
With C=CC(C)(C)O the Potency [5] was “inactive”, the Potency [7] was “inactive” and the Potency [6] was “inactive”.
For C1CCSC1, the Potency [5] was “inactive”, the Potency [7] was “inactive” and the Potency [6] was “inactive”.
For O=C1CCC(=O)N1, the Potency [5] was “inactive”, the Potency [7] was “inactive” and the Potency [6] was “inactive”.
In the case of [Cl][Sc]([Cl])[Cl], the Potency [5] is reported as “inactive”, the Potency [7] is reported as 28.3 µM (active) and the Potency [6] is reported as “inactive”.
With CCCCC/C=C\C=C\C(=O)OCC the Potency [5] was 71.5 µM (active) and the Potency [7] was “inactive”.
In the case of CCCCCN=C(N)N/N=C/c1c[nH]c2ccc(OC)cc12, the Potency [5] is reported as 26.6 µM (active), the Potency [7] is reported as “inactive” and the Potency [6] is reported as 21.1 µM (active).
With CC/C(=C(/c1ccc(O)cc1)c1ccc(OCCN(C)C)cc1)c1ccccc1 the Potency [5] was 32 µM (active), the Potency [7] was “inactive” and the Potency [6] was 40.3 µM (active).
For CC1CCC(C(C)(C)O)CC1 (stereo unspecified), the Potency [5] was “inactive”, the Potency [7] was “inactive” and the Potency [6] was “inactive”.
For Nc1ccc2c(S(=O)(=O)O)cccc2c1S(=O)(=O)O, the Potency [5] was “inactive”.
With CC(C)=CCC[C@H](C)CC=O the Potency [5] was “inactive”, the Potency [7] was “inactive” and the Potency [6] was “inactive”.
In the case of CN(C[C@@H](CC[N+]12CCC(C3CCCCC3)(CC1)CC2)c1ccc(Cl)c(Cl)c1)C(=O)c1cc(C(F)(F)F)cc(C(F)(F)F)c1, the Potency [5] is reported as 48.6 µM (active).
In the case of CN(C/C=C/c1ccccc1)Cc1cccc2ccccc12, the Potency [5] is reported as “inactive”, the Potency [7] is reported as “inactive” and the Potency [6] is reported as “inactive”.
In the case of CCOC=C(C(=O)OCC)C(=O)OCC, the Potency [5] is reported as “inactive”, the Potency [7] is reported as “inactive” and the Potency [6] is reported as “inactive”.
In the case of c1ccc(-c2nc3ccccc3[nH]2)cc1, the Potency [5] is reported as “inactive” and the Potency [7] is reported as 5.64 µM (active).
In the case of CCC1(C)C(=O)N(Cl)C(=O)N1Cl (stereo unspecified), the Potency [5] is reported as “inactive”, the Potency [7] is reported as “inactive” and the Potency [6] is reported as “inactive”.
For c1ccc(C[P+](c2ccccc2)(c2ccccc2)c2ccccc2)cc1, the Potency [5] was 21.7 µM (active), the Potency [7] was “inactive” and the Potency [6] was 30.6 µM (active).
For Cc1ccc(Cl)c(N)c1Cl, the Potency [5] was “inactive”, the Potency [7] was “inactive” and the Potency [6] was “inactive”.
With CCOC(=O)[C@H](O)[C@@H](O)C(=O)OCC the Potency [5] was “inactive”, the Potency [7] was “inactive” and the Potency [6] was “inactive”.
For CCCC(C)C=O (stereo unspecified), the Potency [5] was “inactive”, the Potency [7] was “inactive” and the Potency [6] was “inactive”.
With Cc1cccc(C)c1C the Potency [5] was “inactive”, the Potency [7] was “inactive” and the Potency [6] was “inactive”.
In the case of COc1cccc(-c2ccc(/C=C\CN3CCCCCC3)cc2Cl)c1, the Potency [5] is reported as “inactive”, the Potency [7] is reported as “inactive” and the Potency [6] is reported as “inactive”.
In the case of CN[C@H]1CC[C@@H](c2ccc(Cl)c(Cl)c2)c2ccc(S(N)(=O)=O)cc21, the Potency [5] is reported as 68.6 µM (active), the Potency [7] is reported as “inactive” and the Potency [6] is reported as 61.1 µM (active).
In the case of Cc1ccc(C=O)cc1, the Potency [5] is reported as “inactive”, the Potency [7] is reported as “inactive” and the Potency [6] is reported as “inactive”.
With Cc1cc(F)ccc1-c1cc(N2CC[C@@H](O)[C@H]2CO)ncc1N(C)C(=O)C(C)(C)c1cc(C(F)(F)F)cc(C(F)(F)F)c1 the Potency [5] was 42.6 µM (active).
In the case of CCCCCCCCSCc1cc(C)c(O)c(CSCCCCCCCC)c1, the Potency [5] is reported as “inactive”, the Potency [7] is reported as “inactive” and the Potency [6] is reported as “inactive”.
With CCCCCCCCc1ccc(Nc2ccc(CCCCCCCC)cc2)cc1 the Potency [5] was “inactive”, the Potency [7] was “inactive” and the Potency [6] was “inactive”.
In the case of CCN(CC)c1ccc(N=Nc2ccccc2)cc1, the Potency [5] is reported as 24.3 µM (active) and the Potency [7] is reported as 0.502 µM (active).
With CC(C)C(=O)C(C)C the Potency [5] was “inactive”, the Potency [7] was “inactive” and the Potency [6] was “inactive”.
For C=Cc1ccc(O)c(OC)c1, the Potency [5] was “inactive”, the Potency [7] was “inactive” and the Potency [6] was “inactive”.
With CCc1c(C)cc(N)c(CC)c1N the Potency [5] was “inactive”, the Potency [7] was “inactive” and the Potency [6] was “inactive”.
With [Cl][Eu]([Cl])[Cl] the Potency [5] was “inactive”, the Potency [7] was 31.7 µM (active) and the Potency [6] was “inactive”.
In the case of c1ccc(-c2ccccc2-c2ccccc2)cc1, the Potency [5] is reported as “inactive”, the Potency [7] is reported as “inactive” and the Potency [6] is reported as “inactive”.
For CCC(=O)OC/C=C(\C)CCC=C(C)C, the Potency [5] was “inactive”, the Potency [7] was “inactive” and the Potency [6] was “inactive”.
In the case of Nc1c(Br)cc([N+](=O)[O-])cc1Br, the Potency [5] is reported as “inactive”, the Potency [7] is reported as “inactive” and the Potency [6] is reported as “inactive”.
With O=C(CCN1CCC(c2ccccc2)C1)c1ccc2c(c1)OCCO2 (stereo unspecified) the Potency [5] was “inactive”, the Potency [7] was “inactive” and the Potency [6] was “inactive”.
With CCCCCCCCOC(=O)c1cc(O)c(O)c(O)c1 the Potency [5] was 24.3 µM (active) and the Potency [7] was “inactive”.
For COc1cc(C(C)C)ccc1C, the viability change, negative = cytotoxic [5] was 2.54% [at 19 µM] (inactive), the activity change, negative = inhibition [7] was 1.91% [at 23.6 µM] (inactive) and the viability change, negative = cytotoxic [6] was 2.67% [at 19 µM] (inactive).
In the case of CC(O)(c1ccc(Cl)cc1)c1ccc(Cl)cc1, the Potency [5] is reported as 61.1 µM (active), the Potency [7] is reported as “inactive” and the Potency [6] is reported as “inactive”.
